# Several values for one entry are separate records, joined by “and”; a condition that tells them apart may be missing. Equal entries are not always repeated. Activity calls are given as the source filed them. How the source made its calls: active means hit-call score of the fitted dose curve at least 0.9, where 1 is the maximum; inactive means score below 0.9.
# Read-out: Monocyte Chemoattractant Protein-1 (MCP1), CCL2 (gene 6347)
# Experiment: BSK_4H_MCP1: BioMAP Diversity Plus: 4H Assay for Monocyte Chemoattractant Protein-1 (MCP1) Biomarker Activity (AID 2283018)
# Conditions: primary human endothelial cells (HUVEC); actives raise or lower the signal
# Procedure, shortened: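 ELISA read-out of MCP-1 from human vascular endothelial primary cells taken at 24 hours after compound exposure. Activity was fitted in both directions relative to DMSO, which served as negative control.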
SMILES,outcome,AC50
COC1=CC(=O)C[C@@H](C)[C@]12Oc1c(Cl)c(OC)cc(OC)c1C2=O,inactive,–
CCCCc1oc2ccccc2c1C(=O)c1cc(I)c(OCCN(CC)CC)c(I)c1,–,15.1 µM (active)
Oc1c(Cl)cc(Cl)cc1Sc1cc(Cl)cc(Cl)c1O,–,9.13 µM (active) and 5.86 µM (active)
Cc1ccc(C(=O)c2ccccc2)cc1,–,27 µM (active)
CN(CCO)S(=O)(=O)C(F)(F)C(F)(F)C(F)(F)C(F)(F)C(F)(F)C(F)(F)C(F)(F)C(F)(F)F,inactive,–
OCC(CO)(CBr)CBr,inactive,–
CC[N+](CC)(CC)Cc1ccccc1,inactive,–
O=P(O)(O)CCC(F)(F)C(F)(F)C(F)(F)C(F)(F)C(F)(F)C(F)(F)F,inactive,–
N=C(N)c1ccc(OCCCCCOc2ccc(C(=N)N)cc2)cc1,inactive,–
O=C(O)CCC(F)(F)C(F)(F)C(F)(F)C(F)(F)C(F)(F)F,inactive,–
O=C1c2ccc(O)c(O)c2C(=O)c2c(O)ccc(O)c21,inactive,–
C=COC(=O)C(C)(C)CCCCCC,–,20 µM (active)
Cc1[nH]nc2c1N=C(c1ccccc1Cl)c1cc([N+](=O)[O-])ccc1N2,–,10.4 µM (active)
OCC(F)(F)C(F)(F)C(F)(F)C(F)(F)C(F)(F)C(F)(F)C(F)(F)C(F)(F)C(F)(F)C(F)(F)C(F)(F)F,inactive,–

# Read-out: Human Leukocyte Antigen - DR isotype (HLADR), HLA-DRA (gene 3122)
# Experiment: BSK_3C_HLADR: BioMAP Diversity Plus: 3C Assay for Human Leukocyte Antigen - DR isotype (HLADR) Biomarker Activity (AID 2283019);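 on outcome: ELISA of cell-surface HLA-DR on HUVEC 24 h after dosing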
# Conditions: primary human endothelial cells (HUVEC); actives raise or lower the signal
# Procedure, shortened: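 Compound added to primary HUVEC cultures, 24 h incubation, then HLA-DR determined by ELISA; endpoint derived by bidirectional fitting relative to DMSO negative control.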
SMILES,outcome,AC50
COC1=CC(=O)C[C@@H](C)[C@]12Oc1c(Cl)c(OC)cc(OC)c1C2=O,inactive,–
CCCCc1oc2ccccc2c1C(=O)c1cc(I)c(OCCN(CC)CC)c(I)c1,–,9.35 µM (active)
Oc1c(Cl)cc(Cl)cc1Sc1cc(Cl)cc(Cl)c1O,–,15.5 µM (active) and 22.3 µM (active)
Cc1ccc(C(=O)c2ccccc2)cc1,–,28.2 µM (active)
CN(CCO)S(=O)(=O)C(F)(F)C(F)(F)C(F)(F)C(F)(F)C(F)(F)C(F)(F)C(F)(F)C(F)(F)F,inactive,–
OCC(CO)(CBr)CBr,inactive,–
CC[N+](CC)(CC)Cc1ccccc1,inactive,–
O=P(O)(O)CCC(F)(F)C(F)(F)C(F)(F)C(F)(F)C(F)(F)C(F)(F)F,inactive,–
N=C(N)c1ccc(OCCCCCOc2ccc(C(=N)N)cc2)cc1,–,10.1 µM (active)
O=C(O)CCC(F)(F)C(F)(F)C(F)(F)C(F)(F)C(F)(F)F,inactive,–
O=C1c2ccc(O)c(O)c2C(=O)c2c(O)ccc(O)c21,inactive,–
C=COC(=O)C(C)(C)CCCCCC,–,33.6 µM (active)
Cc1[nH]nc2c1N=C(c1ccccc1Cl)c1cc([N+](=O)[O-])ccc1N2,–,3.12 µM (active)
OCC(F)(F)C(F)(F)C(F)(F)C(F)(F)C(F)(F)C(F)(F)C(F)(F)C(F)(F)C(F)(F)C(F)(F)C(F)(F)F,inactive,–

# Read-out: Interleukin-8 (IL8), CXCL8 (gene 3576)
# Experiment: BSK_3C_IL8: BioMAP Diversity Plus: 3C Assay for Interleukin-8 (IL8) Biomarker Activity (AID 2283020)
# Conditions: primary human endothelial cells (HUVEC); actives raise or lower the signal
# Procedure, shortened: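 ELISA read-out of IL-8 from human umbilical vein endothelium, measured 24 h after chemical dosing. Activity is expressed relative to DMSO negative control, with both increases and decreases fitted.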
SMILES,outcome,AC50
COC1=CC(=O)C[C@@H](C)[C@]12Oc1c(Cl)c(OC)cc(OC)c1C2=O,inactive,–
CCCCc1oc2ccccc2c1C(=O)c1cc(I)c(OCCN(CC)CC)c(I)c1,–,17.7 µM (active)
Oc1c(Cl)cc(Cl)cc1Sc1cc(Cl)cc(Cl)c1O,–,36 µM (active) and 35.2 µM (active)
Cc1ccc(C(=O)c2ccccc2)cc1,–,0.0156 µM (active)
CN(CCO)S(=O)(=O)C(F)(F)C(F)(F)C(F)(F)C(F)(F)C(F)(F)C(F)(F)C(F)(F)C(F)(F)F,inactive,–
OCC(CO)(CBr)CBr,inactive,–
CC[N+](CC)(CC)Cc1ccccc1,inactive,–
O=P(O)(O)CCC(F)(F)C(F)(F)C(F)(F)C(F)(F)C(F)(F)C(F)(F)F,inactive,–
N=C(N)c1ccc(OCCCCCOc2ccc(C(=N)N)cc2)cc1,–,12.3 µM (active)
O=C(O)CCC(F)(F)C(F)(F)C(F)(F)C(F)(F)C(F)(F)F,inactive,–
O=C1c2ccc(O)c(O)c2C(=O)c2c(O)ccc(O)c21,inactive,–
C=COC(=O)C(C)(C)CCCCCC,–,30.2 µM (active)
Cc1[nH]nc2c1N=C(c1ccccc1Cl)c1cc([N+](=O)[O-])ccc1N2,inactive,–
OCC(F)(F)C(F)(F)C(F)(F)C(F)(F)C(F)(F)C(F)(F)C(F)(F)C(F)(F)C(F)(F)C(F)(F)C(F)(F)F,inactive,–
